Compound activity (PubChem BioAssay)
Shown are actives, neighbours in structure and some others; about 32% of the full set was active somewhere.
CYP2C9 activ: activators of human CYP2C9; recombinant CYP2C9, luciferin-H conversion, luminescence; stronger effect = higher value; factor 1 = untreated enzyme, 0 = blocked; activation factor at 5 µM; hit rate 1.4% among 96,000; AID 1024;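 active = activation factor of 2 or more for CYP2C9 at a 5 µM dose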
CYP2C19 activ: activators of human cytochrome P450 2C19. activation factor at 5 µM. recombinant CYP2C19, luciferin-H EGE luminescence; stronger effect = higher value; 0 = fully inhibited enzyme, 1 = untreated enzyme. P33261. AID 1025. 96,000 tested, under 10 active;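 active = activation factor of at least 2 at 5 µM in the primary screen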
Target sequence (P33261 whole entry, looked up): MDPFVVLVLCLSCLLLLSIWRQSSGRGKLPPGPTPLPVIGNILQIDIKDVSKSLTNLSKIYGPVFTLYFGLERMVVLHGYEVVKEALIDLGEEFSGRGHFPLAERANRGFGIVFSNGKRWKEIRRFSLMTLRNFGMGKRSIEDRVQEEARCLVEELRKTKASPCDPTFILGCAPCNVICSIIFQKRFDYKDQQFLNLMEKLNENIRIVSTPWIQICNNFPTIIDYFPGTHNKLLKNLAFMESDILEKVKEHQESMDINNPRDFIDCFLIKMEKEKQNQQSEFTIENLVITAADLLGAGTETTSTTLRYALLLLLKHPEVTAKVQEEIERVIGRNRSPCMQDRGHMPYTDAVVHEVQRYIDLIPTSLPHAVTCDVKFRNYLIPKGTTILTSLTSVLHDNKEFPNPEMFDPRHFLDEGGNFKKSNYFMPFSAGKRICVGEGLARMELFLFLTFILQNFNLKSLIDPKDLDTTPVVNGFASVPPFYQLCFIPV
PostGolgi yeast: growth inhibition of a yeast mutant, post-Golgi transport screen. hit rate 0.9% among 98,000. inhibition, % at 10 µM. post-Golgi transport phenotypic cell assay;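 also: yeast cells grown in 1536-well plates; yeast grown about 18 h at 30C before absorbance read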
CYP2C19 inhib: inhibitors of human CYP2C19. hit rate 21% among 96,000. inhibition, % at 5 µM. CYP2C19 Supersomes, luciferin-H EGE luminescence, 30 min. AID 778. P33261;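 active = CYP2C19 inhibition above a set limit at 5 µM in the primary screen, cut at about 50% in these data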
PostGolgi ctrl: growth of the yeast control strain, post-Golgi counter-screen. efflux-deficient yeast background strain, growth absorbance A615, 16 h. inhibition, % at 10 µM. hit rate 5% among 98,000. AID 738
CYP2C9 inh: inhibitors of human CYP2C9; P11712; CYP2C9 Supersomes, luciferin-H conversion, luminescence; inhibition, % at 5 µM; hit rate 20% among 96,000; AID 777;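 active = blocking of liver enzyme CYP2C9 beyond about 50% at 5 µM, limit read from the data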
Hits are given with their value; 0 = inactive; - = not tested or not shown. Rule as the data show it, unless noted: active = inhibition above about 30%; inactive = the rest.

SMILES	CYP2C9 activ	CYP2C19 activ	PostGolgi yeast	CYP2C19 inhib	PostGolgi ctrl	CYP2C9 inh
N#CCC(CNc1ncc(C(F)(F)F)cc1Cl)OC(=O)c1ccc(Cl)cc1Cl (configuration not stated)	0	0	0	0	0	50
Cc1ccc(C)c(Cn2c(C(=O)OC(C)C)cc3c2ccn3C)c1	0	0	0	55	0	0
COc1ccc(-c2nn(C)c3sc(C(=O)NCc4ccco4)cc23)cc1OC	0	0	0	0	0	0
CCC(C)N(NC(C)=O)c1nc(Cl)nc(NC(C)C)n1 (configuration not stated)	0	0	0	0	0	0
O=C(CN1CCOCC1)Nc1nc2ccc(Br)cc2s1	0	0	0	0	0	65
CCCC12CN(C(=O)c3ccc(OC)cc3)CC(C)(CN(C(=O)c3ccc(OC)cc3)C1)C2=O	0	0	0	0	0	0
Cc1nc2c(C(=O)NCc3ccc(F)cc3)c[nH]n2c(=O)c1Cl	0	0	0	0	0	63
O=C(NCc1ccc(F)cc1)C1CCC(=O)N1CCc1ccccc1 (configuration not stated)	0	0	0	0	0	0
CN(C)c1ccc(C(CC(=O)O)NC(=O)c2ccc(Cl)cc2)cc1 (configuration not stated)	0	0	0	0	0	0
O=C1C2C3C=CC(C3)C2C(=O)N1/N=C/c1cn(Cc2ccccc2)c2ccccc12 (configuration not stated)	-	-	0	-	32	-
O=C(CN1C(=O)NC2(CCCC2)C1=O)Nc1ccccc1F	2.3	0	0	0	0	0
COC(=O)CNc1c(-c2ccccc2)nc2ccc(Br)cn12	0	0	0	69	0	77
O=C1CC(c2cccc([N+](=O)[O-])c2)c2ccc3ccccc3c2N1 (configuration not stated)	0	0	0	0	54	0
Cc1csc(-c2cnn(-c3ccccc3)c2NC(=O)c2cccc(F)c2)n1	0	0	0	0	0	0
C=CCOC(=O)CN1C(=O)c2ccccc2C1=O	0	0	0	61	0	0
Cc1nnc(NC(=O)CCCCCN2C(=O)C3C4C=CC(C4)C3C2=O)s1 (configuration not stated)	0	0	0	0	0	0
O=C(CSc1ncccc1-c1nc2ccccc2[nH]1)NCc1ccco1	0	0	34	0	0	55
Cc1ccc(CNCc2ccccc2Cl)cc1	0	0	0	99.0	0	0
Cc1ccc(S(=O)(=O)Cn2cnnn2)cc1	0	0	0	0	0	0
CCOc1cc2[nH]c(=O)n(CCCN3CCCC3=O)c(=O)c2cc1OCC	0	0	0	0	0	0
CCCC(=O)c1ccc(N2CCN(C(=O)c3ccccc3Br)CC2)c(F)c1	0	0	0	0	0	0
CCCNc1nc(C)nc2c1cnn2CCc1ccccc1	0	0	0	89	0	0
Cc1nc2c(C(=O)NCCc3ccccc3)c[nH]n2c(=O)c1Cl	0	0	0	0	0	64
CCn1c(SCC(=O)Nc2cc(C)on2)nc2c1c(=O)n(C)c(=O)n2C	0	0	0	0	0	0
COc1ccc2[nH]cc(C(=O)CN3CCN(C(=O)c4ccco4)CC3)c2c1	0	0	0	0	0	0
SMILES	CYP2C9 activ	CYP2C19 activ	PostGolgi yeast	CYP2C19 inhib	PostGolgi ctrl	CYP2C9 inh
CC(C)c1cc(C(N)=O)c(NC(=O)c2cccc(COc3ccc(Cl)cc3)c2)s1	0	0	0	74.0	0	71.9
N#Cc1c(NC(=O)CN2CCOCC2)oc(-c2ccccc2)c1-c1ccccc1	0	0	0	0	0	0
Cn1c(N2CCCC2)nc2c1c(=O)n(Cc1ccc(Cl)cc1)c(=O)n2C	0	0	0	0	0	0
Cc1c(O)c(CN2CCCC2)cc2c3c(c(=O)oc12)CCC3	0	0	0	0	0	52
Cc1ccc(NC(=O)c2cc(N3C(=O)C4CC=CCC4C3=O)ccc2N2CCCCC2)cc1 (configuration not stated)	0	0	0	0	0	0
CCOc1ccc(N(CC(=O)NC(C)CC)S(=O)(=O)c2c(C)noc2C)cc1 (configuration not stated)	0	0	0	64	0	0
COc1ccc(OCCCC(=O)N2CCCc3ccccc32)cc1	0	0	0	98.2	33.9	83.2
Cn1c(SCCS(=O)(=O)c2ccc(Cl)cc2)nnc1-c1ccccc1	0	0	0	0	0	0
O=C(C/C=N/OCc1c(Cl)cccc1Cl)c1ccccc1	0	0	0	0	0	0
COc1ccc(C(=O)NCC(=O)NCC2COc3ccccc3O2)cc1 (configuration not stated)	0	0	0	0	0	0
COc1cccc(-c2nnc(SCC(=O)N3CCOCC3)o2)c1	0	0	0	0	0	0
CSc1ccc(S(=O)(=O)Nc2ccc3c(c2)OCCO3)cc1	0	0	0	68	0	0
Cc1ccc(S(=O)(=O)/N=C(\N)Nc2nc(C)c3cc(C)c(C)cc3n2)cc1	0	0	0	0	39.9	0
CCn1c(N2CCN(C(=O)Nc3ccc(F)cc3)CC2)nc2ccccc21	0	0	0	0	0	0
CC(=O)Nc1cc(OC(=O)c2ccco2)cc(OC(=O)c2ccco2)c1	0	0	0	0	0	66
Cc1ccc(-c2cc(C(=O)NC3=NCCS3)c3cc(Br)ccc3n2)o1	0	0	0	52	0	0
COC(=O)c1c(NC(=O)CSc2n[nH]c(N)n2)sc(C)c1C	0	0	0	0	0	0
Nc1nonc1C(=O)NCCNCc1ccccc1OCc1ccccc1F	0	0	0	0	31.3	0
CC(C)(C)NS(=O)(=O)c1ccc(-c2csnn2)s1	0	0	0	93	0	0
Cc1cccc2c(=O)cc(C)n(CC(=O)N3CCCCC3)c12	0	0	0	87.9	0	0
CCOC(=O)C1CCCN(C(=O)c2cc3nc(-c4cccc(OC)c4)cc(C(F)(F)F)n3n2)C1 (configuration not stated)	0	0	0	86.4	0	83.7
Cc1noc(C)c1COC(=O)CN(C)S(=O)(=O)c1ccc(Cl)cc1	0	0	0	0	0	0
O=C(Nc1ccccc1)c1cccc(N2CCCC2=O)c1	0	0	0	0	0	0
Cc1ccc(CSc2nc3ccccc3c(=O)n2CCCC(=O)NCc2ccco2)cc1	0	0	0	74	0	98
C1=C(c2ccccc2)N2CCN=C2S1	0	0	0	0	0	0
SMILES	CYP2C9 activ	CYP2C19 activ	PostGolgi yeast	CYP2C19 inhib	PostGolgi ctrl	CYP2C9 inh
COc1ccc(OC(C)=O)c(C2c3cc(OC)c(OC)cc3CCN2C(C)=O)c1 (configuration not stated)	0	0	0	0	0	0
CC(=O)N=C1SC2CS(=O)(=O)CC2N1c1cccc(Cl)c1Cl (configuration not stated)	0	0	0	0	0	66
C[N+]1=C2CCCCCN2C(O)(c2ccccc2)C1 (configuration not stated)	0	0	0	0	0	0
COC(=O)c1ccc(Oc2c(C)oc3c(CN4CCN(C)CC4)c(O)ccc3c2=O)cc1	0	0	0	0	0	0
COC(=O)c1cn(CC(=O)NCc2ccco2)c2ccccc12	0	0	0	92	0	0
CCCOc1ccc(C2C(C(=O)OC)=C(C)N=C3SCCC(=O)N32)cc1OCC (configuration not stated)	0	0	0	0	0	0
